# Pf growth 48h: inhibits P. falciparum growth in the first generation, 48 h | 310,000 compounds, 5.9% hits | Potency, µM (doses to about 28.7 µM), for the others: top-dose activity change, negative = inhibition, most hits filed as inhibitors | P. falciparum luciferase growth in erythrocytes, 48 h | AID 504832
#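 In quantitative HTS format, infected erythrocytes bearing luciferase-reporter parasites were treated for a single generation at 37 C. Luminescence after adding detection reagent served as the growth measure.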
# AmpC inh no detg: blocks E. coli AmpC beta-lactamase in detergent-free assay; 330,000 compounds, 0.52% hits; Potency, µM (highest dose often 57.1 µM), for the others: at the highest dose activity change, negative = inhibition, usual class: inhibitors; AmpC nitrocefin hydrolysis, absorbance 480 nm, 0.0001% Triton; P00811; AID 485341;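 note: plate controls were no compound for no effect and no enzyme for full effect; nearly all actives have a fitted effect of over 20% in size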
# Target sequence (P00811 whole entry, looked up): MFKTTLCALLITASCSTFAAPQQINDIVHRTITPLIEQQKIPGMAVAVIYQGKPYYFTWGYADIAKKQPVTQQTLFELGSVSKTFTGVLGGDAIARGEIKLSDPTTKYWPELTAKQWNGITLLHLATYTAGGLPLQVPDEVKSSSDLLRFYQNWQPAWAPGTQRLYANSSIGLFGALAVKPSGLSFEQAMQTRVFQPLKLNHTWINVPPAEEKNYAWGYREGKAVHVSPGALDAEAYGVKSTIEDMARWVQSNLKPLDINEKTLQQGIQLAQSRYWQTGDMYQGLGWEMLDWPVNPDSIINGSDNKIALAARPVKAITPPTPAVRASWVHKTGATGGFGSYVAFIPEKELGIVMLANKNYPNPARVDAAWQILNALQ
#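 20 mM phosphate pH 7.0 + 0.01% (detergent screen) or 0.0001% Triton X-100; 5.3 nM AmpC reagent; cpd preinc 15 min RT; nitrocefin (800 uM stock) to start; A480 q20 s × 4 min; Activity was normalised to no-enzyme and no-compound control wells.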
# AmpC inh detg: AmpC beta-lactamase inhibition with detergent present; P00811; AmpC hydrolysis of nitrocefin, absorbance 480 nm, 0.01% Triton; Potency, µM (series often up to 114 µM), for the others: at the highest dose activity change, negative = inhibition, hits mostly inhibitors; 370,000 compounds, 0.041% hits;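 note: 0% = no-compound wells and -100% = no-enzyme wells; nearly all actives have a fitted effect of over 25% in size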
#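 AmpC (5.3 nM in the dispensed reagent) in 20 mM phosphate pH 7.0 with 0.01% (detergent screen) or 0.0001% Triton X-100 was preincubated with compounds for 15 min at room temperature. Nitrocefin was then added from an 800 uM solution, and hydrolysis was followed at 480 nm.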
# Pf growth 96h: inhibits malaria parasite growth, 96 h; Potency, µM (highest dose often 28.7 µM), inactives show at the top dose activity change, negative = inhibition, hits mostly inhibitors; P. falciparum luciferase reporter growth, 96 h; 320,000 compounds, 6.9% hits
#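 Infected RBCs, 2% Hct / 0.05% parasitemia final; luciferase-reporter P. falciparum; cpd 96 h, 37 C, 5% CO2; luciferase detection reagent; luminescence.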
# AMA1-RON2 inh: disrupts binding of P. falciparum AMA1 to RON2. 360,000 compounds, 0.2% hits. AlphaScreen AMA1-biotinylated RON2 peptide binding. Potency, µM (highest dose often 58.2 µM), without a hit: at the top dose activity change, negative = inhibition, usual class: inhibitors;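 note: 0% = vehicle wells and -100% = peptide control; nearly all actives have a fitted effect of over 45% in size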
#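 AMA1 (3D7) with his tag at 25 nM final met compounds first, then biotinylated RON2 peptide at 25 nM; detection used donor plus acceptor beads, 10 µg/mL apiece, read by AlphaScreen after 30 min at room temperature.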
# HCV inhibitor: blocks hepatitis C virus; Potency, µM (top dose mostly 41.8 µM), without a hit: at the top dose activity change, negative = inhibition, actives largely listed as inhibitors; Huh7.5.1 HCVcc-Cre infection, luciferase reporter, 44 h; 340,000 compounds, 3.4% hits
#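 HCVcc-Cre virus at an moi near 0.5 was added right after compound to cells cultured 4 h from seeding (1,000 cells/well). Luciferase activity was determined 44 h later, 15 min after substrate addition at RT.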
# Numbers without * were called inactive; ? = inconclusive; / = no result shown; [ ] = remark or other dose. The list is not random: actives were taken first. Their share in the collection is about 11%. Calls come from the whole dose curve; as a rule, active = well fitted curve in the direction sought with a large enough effect; inconclusive = small, poorly fitted or top-dose-only effect, or another doubt; inactive = no such curve, though single readings can be large; an effect the other way counts as inactive or inconclusive. Unless noted, % is set by controls: 0 for no effect and ±100 for the full control effect; potency is the fitted concentration of half-maximal effect.
SMILES,Pf growth 48h,AmpC inh no detg,AmpC inh detg,Pf growth 96h,AMA1-RON2 inh,HCV inhibitor
CC(C)[C@@]1(NC(=O)[C@H]2CC3c4cccc5[nH]cc(c45)C[C@H]3N(C)C2)O[C@@]2(O)C3CCCN3C(=O)[C@@H](Cc3ccccc3)N2C1=O (some centres undefined),1.5µM*,/,/,8.5µM*,/,/
Cc1cc(C(=O)NCCc2ccc(S(N)(=O)=O)cc2)no1,-10%,-20%,0%,-26%,-8%,8%
CCCCCCc1cc2cc(-c3nnc(-c4ccccc4OC)o3)c(=O)oc2cc1O,3.7µM*,1%,-12%,/,53%,-7%
CC(C)SC1=NC(C)(C)C=C(/C=C/c2ccc(Cl)cc2Cl)N1,/,-11%,0%,?,-7%,7%
CCc1ccc(CNC(=O)CN2C(=O)c3cccnc3Oc3ccc(Cl)cc32)cc1,/,/,0%,/,/,/
C(=N\Nc1nc(N2CCCCC2)nc(N2CCCCC2)n1)/c1c[nH]c2ccccc12,?,-9%,-4%,6.6µM*,6%,?
CCCc1nnc2c(N(C)S(=O)(=O)c3ccc(C)cc3)nc3ccccc3n12,?,-17%,-13%,13µM*,-4%,11%
COc1cccc(NC(=O)CSc2nc(C)c(Cc3ccccc3)c(=O)[nH]2)c1,/,/,-5%,/,/,/
CCn1nnc2cc(C(=O)Nc3cc(C)ccc3C)ccc21,/,/,3%,/,/,/
COc1cc(Cl)c(C)cc1NC(=O)CSc1nc2c(c(=O)[nH]1)CCCC2,/,/,-6%,/,/,/
CC(C)Cn1c(N)c(C(=O)COC(=O)c2ccc3ccccc3n2)c(=O)n(C)c1=O,-17%,45%,-15%,4.1µM*,-9%,?
COc1cccc(CN(C)C(=O)c2cccc(S(=O)(=O)N3CCN(c4ccccc4)CC3)c2)c1,/,/,/,/,-9%,/
CCN(CC)S(=O)(=O)c1ccc2c(c1)N(CC(=O)NCCCN1CCN(c3cc(Cl)ccc3C)CC1)C(=O)CO2,/,/,10%,/,/,/
CC(=O)c1cccc(NC(=O)Nc2nnc(N3CCCC3)s2)c1,/,/,0%,/,/,/
O=C(O)c1ccc(S(=O)(=O)N2CCC(c3nc(-c4ccccc4Cl)no3)CC2)cc1,-24%,13%,-12%,9.3µM*,-1%,10%
Cc1ccccc1-n1c(-c2csc(C)c2C)n[nH]c1=S,10%,22µM*,?,4%,39%,3%
Cc1ccc(C(=O)N2CC(=O)Nc3ccc(F)cc3C2c2ccc(F)cc2)cc1[N+](=O)[O-] (centres undefined),?,-17%,7%,0%,-20%,-4%
CCC(C)N1CCC(Oc2ccc(C(=O)NCc3ccccn3)cc2)CC1 (centres undefined),-10%,11%,1%,10µM*,-1%,1%
O=[N+]([O-])c1cc(/C=N/Nc2nc3ccccc3[nH]2)c(O)cc1O,2.1µM*,-33%,-17%,0%,?,?
Cc1ccc(CCNC(=O)c2ccc(NC(=O)N3CCSc4ccccc43)cc2)cc1,/,/,8%,/,/,/
CCCCn1c(C)c(C(=O)OCC)c2c(CN3CCOCC3)c(O)ccc21,?,69%,?,/,-13%,25µM*
O=C(NCC1CCN(Cc2ccc(F)cc2)CC1)C1CCCN(c2ncnc3c2nc2n3CCCCC2)C1 (centres undefined),?,129%,6%,9.3µM*,0%,?
COc1ccccc1/C=C/CN1CCCC(CCC(=O)NCc2ccc(F)c(F)c2)C1 (centres undefined),?,86%,0%,72%,-3%,?
Nc1c(Cl)cc(C2=NCCn3nc4cc([N+](=O)[O-])ccc4c32)cc1Cl,?,-10%,-1%,?,?,?
COc1cccc(CNC(=O)C(Cc2ccccc2)NS(=O)(=O)c2ccc3c(c2)oc(=O)n3C)c1 (centres undefined),/,/,-2%,/,/,/
SMILES,Pf growth 48h,AmpC inh no detg,AmpC inh detg,Pf growth 96h,AMA1-RON2 inh,HCV inhibitor
CCOc1ccc(CNC(=O)CS(=O)(=O)c2cccc3nsnc23)cc1,/,/,0%,/,/,/
C#CCOCCOCCOCCNc1nc(N2CCN(C(=O)CCCCCCCCCCNC(=O)[C@H]([C@@H](C)CC)n3cc(CCCCCN)nn3)CC2)nc(N2CCN(C(=O)CCCCCCCCCCNC(=O)[C@H](CO)n3cc(CCCCCN)nn3)CC2)n1,13µM*,222%,?,?,-29%,?
Cc1ccccc1[C@]1(C)ON(c2ccccc2C(F)(F)F)C1=O,1.9µM*,-13%,4%,1.3µM*,/,-7%
COC(=O)c1ccc(OC)c(CN2CCCN(Cc3cc(C)ccc3C)S2(=O)=O)c1,15µM*,17%,2%,13%,-4%,?
CCCCc1nnc2c(N(C)S(=O)(=O)c3ccc(C)cc3)nc3ccccc3n12,?,-13%,2%,12µM*,-27%,8%
CCOC(=O)c1[nH]c(CN2CCN(c3ccc(OC)cc3)CC2)c(C(=O)OCC)c1C,9.3µM*,85%,-12%,6.6µM*,?,-26%
COc1ccc(-c2[nH]c(-c3ccc(F)cc3)nc2SCC(=O)NC2CCCC2)cc1,-23%,-2%,-13%,?,-13%,?
Cc1noc(C)c1COC(=O)CCOc1ccccc1,-8%,-15%,4%,-11%,-7%,19%
CCOC(=O)CN(Cc1ccccc1)C(C(=O)NC1CCCCC1)c1ccccc1 (centres undefined),/,/,5%,/,/,/
N#CC1=C(Nc2ccccc2)SC=C(c2ccccc2)N=C1N1CCOCC1,/,57%,3%,?,-11%,-27%
COc1cc(NC(=O)COc2cccc(OC)c2)cc(OC)c1,9%,-38%,-11%,5.2µM*,-1%,-21%
CCCOC(=O)C1=C(C)NC2=C(C(=O)CC(C)(C)C2)C1c1cccnc1 (centres undefined),?,-32%,-9%,10µM*,3%,3%
COc1cc(CNCCc2ccc(S(N)(=O)=O)cc2)ccc1OCc1ccc(Cl)cc1,8.3µM*,-2%,-2%,6.6µM*,-12%,4.5µM*
O=C(c1ccc(Cl)cc1)N1CCCCC1CCN1CCOCC1 (centres undefined),/,/,2%,/,/,/
COc1ccc(NC(=O)CSc2nc3ccccc3nc2N2CCCC2)cc1,-14%,-39%,-5%,?,9%,-19%
Cc1ccc(Cl)cc1NC(=O)Cn1c(=O)n(Cc2ccccc2)c(=O)c2oc3ccccc3c21,/,/,21%,/,/,/
COc1ccccc1C1=CC(=O)C[C@H](c2ccc3c(c2)OCO3)C1,-8%,-20%,5%,11%,0%,?
CC(=O)c1ccc(N2CCN(C(=O)CCS(=O)(=O)c3ccc4c(c3)oc(=O)n4C)CC2)cc1,/,/,18%,/,/,/
O=C(Nc1cccc(F)c1)c1c(F)c(F)c(F)c(F)c1F,13µM*,-4%,-3%,/,23%,?

# Screening results deposited in PubChem by National Center for Advancing Translational Sciences (NCATS).
